ALDH1A1 inh: inhibitors of human aldehyde dehydrogenase 1A1. P00352. Purified ALDH1A1, NADH fluorescence, propionaldehyde substrate. Potency, µM (highest dose often 75.3 µM), hits mostly inhibitors. 7.3% of 220,000 active. AID 1030
Lamin A splicing: LMNA splicing modulation; HeLa LMNA splicing GFP/RFP minigene ratio, 48 h; 0.01% of 200,000 active; AID 1487; Potency, µM (highest dose often 46.1 µM), most hits filed as inhibitors; active = well fitted inhibition curve with a large enough effect in the signal ratio, with a control signal flat, not every such curve was filed as active; inconclusive = small, poorly fitted or top-dose-only effect, or effect the other way, or a change in a side signal; the % refers to the signal ratio
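Read-out is the ratio of GFP to DsRed2 object intensity, acquired by 488 nm laser-scanning cytometry on HeLa lamin A-EGFP minigene reporter cells. Compound incubation 48 hrs at 37 °C in Opti-MEM with 2% FBS; DMSO 0.5% final.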
PNC inhibitor: perinucleolar compartment assembly inhibition; activity change (PNC), negative = inhibition, % at 10 µM; PC3M PTB-GFP, PNC prevalence imaging, 16 h; stronger effect = lower value; 3.1% of 140,000 active;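 active = readout at or below -70, meaning at least 70% loss of cells showing the perinucleolar compartment, a nuclear body marking cancer cells; inconclusive = readout between -30 and a set limit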
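Compounds are pinned in duplicate onto adhered PC3M cells stably expressing GFP-tagged PTB and incubated 16 h at 37 C. Cells are then fixed, nuclei stained with Hoechst, and PNC-positive cells counted.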
HPGD block: blocks human HPGD enzyme activity; P15428; purified HPGD, NADH fluorescence kinetic, PGE2 substrate; Potency, µM, most hits filed as inhibitors; 4.3% of 150,000 active; AID 894
Target sequence (P15428 whole entry, looked up): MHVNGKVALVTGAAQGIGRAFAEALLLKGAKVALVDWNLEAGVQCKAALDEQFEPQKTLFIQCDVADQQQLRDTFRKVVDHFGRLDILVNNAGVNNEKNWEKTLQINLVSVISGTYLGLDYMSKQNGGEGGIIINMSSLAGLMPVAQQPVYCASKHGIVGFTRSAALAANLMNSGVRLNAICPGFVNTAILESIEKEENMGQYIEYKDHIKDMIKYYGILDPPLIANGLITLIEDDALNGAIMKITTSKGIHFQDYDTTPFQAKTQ
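NADH formation kinetics: reaction with 30 uM PGE2 and 1 mM NAD+ (final), 20 nM enzyme, Tris-HCl pH 8 with Tween 20, after 15 min compound preincubation at room temperature. Fluorescence change, last versus first of five reads.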
12-hLO inh: inhibitors of human 12-lipoxygenase (ALOX12). purified 12-hLO, xylenol orange hydroperoxide absorbance. Potency, µM (top dose mostly 57.1 µM), actives largely listed as inhibitors. 0.12% of 150,000 active; active = well fitted inhibition curve with a large enough effect; inconclusive = small, poorly fitted or top-dose-only effect; also: nearly all actives have a fitted effect of over 55% in size
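Purified human 12hLO (150 nM), preincubated 15 min with compound, then 40 uM arachidonic acid for 30 min, room temperature, Hepes pH 7.0 with 0.01% Triton X-100. Hydroperoxide detected by ferrous iron/xylenol orange; 573/405 nm absorbance ratio gives reaction progress.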
Numbers stand for hits; n = inactive; u = inconclusive; x = not tested or not shown; [ ] = dose if it differs, or a comment. A selection: hits, their analogues and other compounds. The true share with any hit is near 10%. Unless noted, calls follow the shape of the dose curve; as a rule, active = well fitted inhibition curve with a large enough effect (not every such curve was filed as active); inconclusive = small, poorly fitted or top-dose-only effect, or another doubt; inactive = no such curve, though single readings can be large or run the other way.

SMILES	ALDH1A1 inh	Lamin A splicing	PNC inhibitor	HPGD block	12-hLO inh
COCCCNC(=O)c1oc2c(c1C)-c1nn(Cc3ccccc3Cl)cc1CC2	x	n	x	x	x
OCC1(Cc2ccccc2)CCCN(Cc2ccc(-c3ccco3)cc2)C1 (configuration not stated)	25µM	n	x	x	x
O=[N+]([O-])c1cc(S(=O)(=O)N2CCCCCC2)ccc1Cl	n	n	x	x	x
Cc1ccc(C(=O)ON=C2CCN(c3ccc([N+](=O)[O-])cc3)CC2)cc1	u	n	n	n	n
CC(C)c1cnc2c(c1SCc1ccc([N+](=O)[O-])cc1)c(=O)n(C)c(=O)n2C	x	n	x	x	x
NC(=O)c1nn2c(C(F)(F)F)cc(-c3ccc(Br)cc3)nc2c1Cl	x	n	x	x	x
CN1CCN(C(=O)c2c(NC(=O)c3ccco3)sc3c2CCC(C(C)(C)C)C3)CC1 (configuration not stated)	13µM	n	n	n	n
CCCOc1ccc(OCCN2CCCC(C)C2)cc1 (configuration not stated)	u	u	n	n	n
S=c1[nH]nc(-c2ccco2)n1/N=C/c1ccc(Cl)cc1Cl	u	n	n	2.2µM	n
Cc1ccccc1CN1c2ccccc2S(=O)(=O)c2ccccc21	x	n	x	x	x
Cc1sc2ncnc(OCC(=O)Nc3ccc4c(c3)OCCO4)c2c1C	20µM	n	n	n	n
Cc1cccc(N2CCN(C(=O)c3sc4nc5n(c(=O)c4c3C)CCC5)CC2C)c1 (configuration not stated)	x	n	x	x	x
CCS(=O)(=O)NCCNc1ccc([N+](=O)[O-])cc1	n	n	x	x	x
Cc1ccc(S(=O)(=O)C/N=C(/NC(=S)N(c2ccccc2)c2ccccc2)c2ccccc2)cc1	14µM	n	n	32µM	u
COc1ccccc1C(=O)O/N=C(/c1ccncc1)c1ccc([N+](=O)[O-])cc1	20µM	u	x	x	x
N#C/C(=C/c1ccc(N2CCCCC2)o1)C(=O)Nc1ccc(Cl)cc1	n	u	-123	n	n
CCCOC(=O)c1ccc(Nc2cc(C)nc3ncnn23)cc1	u	u	n	n	n
COc1cccc(/C=C/C(=O)OCC(=O)Nc2ccc(S(=O)(=O)N3CCCC3)cc2)c1	7.08µM	u	n	u	n
CCCCc1ccc(-c2csc(/C(C#N)=C\c3ccc(C)o3)n2)cc1	n	n	n	n	u
CCCCCN1N=C(C)CC1=O	0.63µM	n	x	x	x
COc1ccc(OCCC(=O)Nc2cc(C)on2)cc1	22.4µM	n	n	n	n
C/C(=N/Nc1nc(C)cc(=O)[nH]1)C(=O)O	n[13.5 µM]	x	x	n	n[11.4 µM]
CC1(C)Cc2c(C#N)c(SCC(=O)c3ccccc3)nc(N3CCOCC3)c2CO1	n	n	u	u	n
Cc1ccc(C(=O)NC2CCCCCC2)o1	n	n	n	25.1µM	n
O=[N+]([O-])c1ccc(N2N=C(c3ccco3)CC2c2ccccc2)cc1 (configuration not stated)	10µM	n	n	n	n
SMILES	ALDH1A1 inh	Lamin A splicing	PNC inhibitor	HPGD block	12-hLO inh
Cc1ccc2[nH]c(=O)c(C(c3nnnn3C3CCCC3)N(Cc3cccnc3)Cc3ccco3)cc2c1 (configuration not stated)	4.5µM	n	n	n	n
COc1ccc(NC(=O)CN2CCN(S(=O)(=O)c3ccc(C(C)C)cc3)CC2)cc1OC	u	n	n	n	n
Fc1ccc2[nH]c3c(N4CCN(c5ccccc5)CC4)ncnc3c2c1	n	u	-126.1	u	n
CCOc1ccc(-n2cc(-c3ccccc3)c3c(N4CCC(C)CC4)ncnc32)cc1	x	n	x	x	x
Cc1ccc(NC(=O)Cn2cnc3cc([N+](=O)[O-])ccc3c2=O)c(Cl)c1	2.82µM	x	x	x	x
CC(NS(=O)(=O)/C=C/c1ccccc1)C(=O)NCCc1ccc(S(N)(=O)=O)cc1 (configuration not stated)	n	n	x	x	x
Cc1noc(C)c1-c1cc(NC2CC2)ncn1	n	n	x	n	n
Cc1[nH]n(-c2ccccc2)c(=O)c1C(c1cccc([N+](=O)[O-])c1)c1c(C)[nH]n(-c2ccccc2)c1=O	u	u	n	32µM	n
Cc1ccc(/C=C/c2onc(C)c2S(=O)(=O)N2CCC(C(=O)N(CCC(C)C)Cc3ccco3)CC2)cc1	x	n	x	x	x
O=C1N/C(=C/c2cccn2-c2ccc(F)cc2)C(=O)N1Cc1ccccc1F	u	u	n	n	n
CCOCCCNC(=O)C(c1ccc(C)cc1)N(Cc1ccc2c(c1)OCO2)C(=O)CNC(C)=O (configuration not stated)	n	n	-100.0	n	n
CC(=O)O[C@]12CC[N@+]3(C)CCCC[C@@H]3[C-]1Nc1ccccc12	n[13.5 µM]	x	x	n	n[11.4 µM]
COc1ccc(NC(=O)CS(=O)CC(=O)NC2CCCc3ccccc32)cc1 (configuration not stated)	n	n	u	n	n
CCC(NC(=O)CCc1ccccc1)c1ccccc1 (configuration not stated)	n	n	x	x	x
S=c1[nH]nc(-c2ccccc2)n1/N=C/c1cccs1	25µM	n	n	18µM	n
CC1CCCCN1CC(=O)Nc1ccc(N2CCCCCC2)cc1 (configuration not stated)	20µM	x	x	x	x
C=CS(=O)(=O)c1ccc(Oc2ccc(S(=O)(=O)C=C)cc2)cc1	0.032µM	u	-134	n	n
CSc1ncc(C(=O)N2CCN(c3cccc(C(F)(F)F)c3)CC2)c(C)n1	x	n	x	x	x
COc1cc(/C=C2/CCC/C(=C\c3cc(O)c(OC)c(Cl)c3)C2=O)cc(Cl)c1O	14µM	u	n	n	n
O=C1c2cccc(OCC(=O)N3CCCc4ccccc43)c2CCN1Cc1ccc(Br)cc1	7.9µM	u	n	n	n
O=C(NC1CC(=O)N(c2cccc(F)c2)C1)c1ccc(S(=O)(=O)N2CCCC2)cc1 (configuration not stated)	x	n	x	x	x
O=C(Nc1cccc(F)c1)N1CC[C@@]2(CCCN(C(=O)c3cc(C(F)(F)F)cc(C(F)(F)F)c3)C2)C1	n	x	x	n	n
Cc1nc([N+](=O)[O-])c(C(=O)OCc2ccc(C#N)cc2)n1C	n	n[9.22 µM]	x	x	x
Cn1c2ccccc2c2nn(-c3ccccc3)c(=O)cc21	12.6µM	n	n	n	n
Cc1cccc(NC(=O)c2onc3c2CCCC3)n1	22.4µM	n	n	n	n
SMILES	ALDH1A1 inh	Lamin A splicing	PNC inhibitor	HPGD block	12-hLO inh
COc1ccccc1NS(=O)(=O)c1ccc(O)c(C(=O)OCC(=O)N2c3ccccc3CC2C)c1 (configuration not stated)	7.9µM	n	x	x	x
CCCC(=O)Nc1cccc(-c2nc3ccccc3o2)c1	n	n	-107	n	n
CCCN1CC=C2C(C#N)=C(N)C(C#N)(C#N)C(c3cccc(OC)c3OC)C2C1 (configuration not stated)	u	n	-95	u	n
CCOC(=O)N1CCN(CC(O)COc2ccc(C)cc2C(C)(C)C)CC1 (configuration not stated)	n	u	n	n	n
O=C(Nc1ccc(Br)c(Cl)c1)C1CC1	n	u	n	18µM	u
CCOc1ccc(N(C)S(=O)(=O)c2c(C(=O)N3CCC(C)CC3)c(C)n(C)c2C)cc1	x	n	x	x	x
O=C(CNC(=O)c1ccco1)OCc1ccc(Cl)cc1	u	n	-80.9	n	n

Source: PubChem (National Center for Advancing Translational Sciences (NCATS))
